Laboratory results reported in PubChem BioAssay (NCI).
About 83,000 compounds went through this panel and 20% of them were active in at least one assay; those are over-represented in the sample as a whole.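 Method: cells in 96-well plates; compound added at one concentration; 48 h incubation; percent growth measured; values under 10 scored active.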 Activity calls are given as the source filed them.

Assays:
Assay in all cases: NCI-60 one-dose screen, 48 h (100 = growth as untreated, 0 = no growth, -100 = all killed)
Conditions in all cases: 10 µM unless noted
NCI-H226 lung = test system: NCI-H226 lung
NCI-H322M lung = test system: NCI-H322M lung
HOP-62 NSCLC = test system: HOP-62 NSCLC
NCI-H460 lung = test system: NCI-H460 lung
HOP-92 NSCLC = test system: HOP-92 NSCLC
NCI-H522 lung = test system: NCI-H522 lung
A549/ATCC NSCLC = test system: A549/ATCC NSCLC
786-0 renal = test system: 786-0 renal
COLO 205 colon = test system: COLO 205 colon
DU-145 prostate = test system: DU-145 prostate

Measured: growth

O=C(CCCN1C(=O)/C(=C/c2ccccc2F)SC1=S)N1CCOCC1
inactive: NCI-H226 lung 110% | NCI-H322M lung 85.5% | HOP-62 NSCLC 119% | NCI-H460 lung 97.8% | HOP-92 NSCLC 86.4% | NCI-H522 lung 48.8% | A549/ATCC NSCLC 93.1% | 786-0 renal 89.8% | COLO 205 colon 126% | DU-145 prostate 74.5%

N#Cc1nc(-c2ccccc2)oc1S(=O)(=O)N1CCCCC1
inactive: NCI-H226 lung 105% | NCI-H322M lung 104% | HOP-62 NSCLC 110% | NCI-H460 lung 110% | HOP-92 NSCLC 55.7% | A549/ATCC NSCLC 98.7% | 786-0 renal 24.7% | COLO 205 colon 44.1% | DU-145 prostate 41.6%
active: NCI-H522 lung -62%

O=c1[nH]c2ccccc2cc1CSc1ccccc1Nc1nccc(-c2ccc(C(F)(F)F)cc2)n1
inactive: NCI-H226 lung 56.8% | NCI-H322M lung 90.5% | HOP-62 NSCLC 78.5% | NCI-H460 lung 40.8% | HOP-92 NSCLC 20.5% | NCI-H522 lung 80% | A549/ATCC NSCLC 57.6% | 786-0 renal 45.4% | COLO 205 colon 104% | DU-145 prostate 73.4%

Clc1ccc2c(NCCCn3ccnc3)c3oc4ccccc4c3nc2c1
active: NCI-H460 lung -7.61% | 786-0 renal -9.95%
inactive: NCI-H226 lung 51.4% | NCI-H322M lung 40.7% | HOP-62 NSCLC 65.9% | HOP-92 NSCLC 33.1% | NCI-H522 lung 44% | A549/ATCC NSCLC 34.4% | COLO 205 colon 31.8% | DU-145 prostate 24.6%

CSCCC(C(=O)O)N1C(=O)/C(=C/c2ccc(O)c(O)c2)SC1=S (stereo not given)
inactive: NCI-H226 lung 107% | NCI-H322M lung 91.8% | HOP-62 NSCLC 100% | NCI-H460 lung 109% | HOP-92 NSCLC 108% | NCI-H522 lung 102% | A549/ATCC NSCLC 108% | 786-0 renal 94.4% | COLO 205 colon 123% | DU-145 prostate 108%

COc1ccc(/C=C/C(=O)c2ccc(NC(=O)CSc3nnc(-c4ccc5nc(-c6ccc(Cl)cc6)[nH]c5c4)o3)cc2)cc1
inactive: NCI-H226 lung 87.6% | NCI-H322M lung 103% | HOP-62 NSCLC 103% | NCI-H460 lung 102% | HOP-92 NSCLC 102% | NCI-H522 lung 79.1% | A549/ATCC NSCLC 105% | 786-0 renal 99.6% | COLO 205 colon 118% | DU-145 prostate 108%

O=C(Oc1ccc2ccc(=O)oc2c1)c1ccc(Cl)cc1
inactive: NCI-H226 lung 104% | NCI-H322M lung 99% | HOP-62 NSCLC 108% | NCI-H460 lung 103% | HOP-92 NSCLC 95.2% | NCI-H522 lung 105% | A549/ATCC NSCLC 94.2% | 786-0 renal 100% | COLO 205 colon 114% | DU-145 prostate 108%

CCOC(=O)c1sc(NCC(=O)Nc2cccc([N+](=O)[O-])c2)c(C(=O)OCC)c1C
active: NCI-H226 lung -33.7% | NCI-H322M lung -8.8% | HOP-62 NSCLC -12.9% | NCI-H460 lung 2.96% | HOP-92 NSCLC -19.5% | NCI-H522 lung -41.5% | A549/ATCC NSCLC -38.1% | 786-0 renal -12.4% | COLO 205 colon -33.4% | DU-145 prostate -6.75%

COC(=O)C1CCCN(S(=O)(=O)/N=C2\NC(=O)NC2=C(Cl)Cl)C1 (stereo not given)
inactive: NCI-H226 lung 105% | NCI-H322M lung 103% | HOP-62 NSCLC 118% | NCI-H460 lung 108% | HOP-92 NSCLC 110% | NCI-H522 lung 87.7% | A549/ATCC NSCLC 106% | 786-0 renal 102% | COLO 205 colon 112% | DU-145 prostate 112%

COc1cc(/C=C/C(=O)c2ccc(C(F)(F)F)cc2)ccc1Oc1nc(NCCO)nc(N2CCOCC2)n1
inactive: NCI-H226 lung 89.2% | NCI-H322M lung 101% | HOP-62 NSCLC 90.2% | NCI-H460 lung 98.7% | HOP-92 NSCLC 95% | NCI-H522 lung 86.8% | A549/ATCC NSCLC 91.6% | 786-0 renal 100% | COLO 205 colon 108% | DU-145 prostate 101%

COc1ccc(-c2nc3ccc(-c4nnc(SCC(=O)Nc5ccc(C(=O)/C=C/c6ccc(Cl)cc6)cc5)o4)cc3[nH]2)cc1OC
inactive: NCI-H226 lung 98.5% | NCI-H322M lung 95.8% | HOP-62 NSCLC 103% | NCI-H460 lung 103% | HOP-92 NSCLC 105% | NCI-H522 lung 98.4% | A549/ATCC NSCLC 103% | 786-0 renal 103% | COLO 205 colon 116% | DU-145 prostate 109%

CC(C)(O)c1cncc(-c2ccc3ncnc(N4CCc5cc(F)c(Cl)cc54)c3c2)c1
active: NCI-H322M lung -0.361% | HOP-92 NSCLC -6.69%
inactive: NCI-H226 lung 23.7% | HOP-62 NSCLC 30.2% | NCI-H460 lung 17.2% | NCI-H522 lung 18.5% | A549/ATCC NSCLC 15.8% | 786-0 renal 11.7% | COLO 205 colon 30.1% | DU-145 prostate 14.4%

N#Cc1nc(-c2ccccc2)oc1N1CCC(CO)C1 (stereo not given)
inactive: NCI-H226 lung 92.6% | NCI-H322M lung 88.4% | HOP-62 NSCLC 107% | NCI-H460 lung 103% | HOP-92 NSCLC 129% | NCI-H522 lung 97.8% | A549/ATCC NSCLC 95.2% | 786-0 renal 101% | COLO 205 colon 116% | DU-145 prostate 104%

N=C1CC(=O)NN1C(=O)CSc1nc2sc3c(c2c(=O)n1-c1ccc(Cl)cc1)CCCC3
inactive: NCI-H226 lung 103% | NCI-H322M lung 103% | HOP-62 NSCLC 90.3% | NCI-H460 lung 101% | HOP-92 NSCLC 80.1% | NCI-H522 lung 102% | A549/ATCC NSCLC 102% | 786-0 renal 94.2% | COLO 205 colon 123% | DU-145 prostate 111%

Cn1c(SCC(=O)c2cccs2)nc2ccccc2c1=O
inactive: NCI-H226 lung 91.9% | NCI-H322M lung 102% | HOP-62 NSCLC 85.9% | NCI-H460 lung 98.7% | HOP-92 NSCLC 87.3% | NCI-H522 lung 87.8% | A549/ATCC NSCLC 99.6% | 786-0 renal 98.6% | COLO 205 colon 111% | DU-145 prostate 105%

Cc1ccc2ccc3ccc(C)nc3c2n1.Cc1ccc2ccc3ccc(C)nc3c2n1.Oc1c(Cl)cc(Cl)c2ccc(CN3CCCCC3)nc12.[Ru]
active: NCI-H226 lung -69% | NCI-H322M lung -83.4% | HOP-62 NSCLC -57.2% | NCI-H460 lung -15.2% | HOP-92 NSCLC -86.5% | NCI-H522 lung -68.8% | A549/ATCC NSCLC -42.7% | 786-0 renal -87.7% | COLO 205 colon -74.2% | DU-145 prostate -93.3%

OC1CCN(CCCOc2c3ccc(Cl)cc3nc3c2oc2ccccc23)CC1
active: NCI-H226 lung -6.33% | NCI-H322M lung -16.3% | NCI-H460 lung -9.21% | HOP-92 NSCLC -4% | NCI-H522 lung -48.9% | A549/ATCC NSCLC 9.13% | 786-0 renal -30.7% | COLO 205 colon -69% | DU-145 prostate -0.646%
inactive: HOP-62 NSCLC 12.5%

C#Cc1nc(C2=C(C)C(O)CC2)cs1 (stereo not given)
active: 786-0 renal -87.8%
inactive: NCI-H226 lung 110% | NCI-H322M lung 111% | HOP-62 NSCLC 103% | NCI-H460 lung 113% | HOP-92 NSCLC 115% | NCI-H522 lung 97.2% | A549/ATCC NSCLC 100% | COLO 205 colon 118% | DU-145 prostate 110%

NS(=O)(=O)c1cccc(Nc2nc(SCC(=O)c3ccc([N+](=O)[O-])cc3)nc3ccccc23)c1
inactive: NCI-H322M lung 82.7% | HOP-62 NSCLC 71.9% | NCI-H460 lung 36.3% | HOP-92 NSCLC 52% | NCI-H522 lung 19.3% | A549/ATCC NSCLC 70.6% | 786-0 renal 44.6% | COLO 205 colon 83.1% | DU-145 prostate 42.8%
active: NCI-H226 lung -20.9%

NS(=O)(=O)c1cccc(Nc2nc(SCC(=O)c3ccc(Cl)cc3)nc3ccccc23)c1
inactive: NCI-H226 lung 42.5% | NCI-H322M lung 81.5% | HOP-62 NSCLC 36.2% | NCI-H460 lung 48.4% | HOP-92 NSCLC 24.5% | NCI-H522 lung 59.4% | A549/ATCC NSCLC 79.5% | 786-0 renal 74.4% | COLO 205 colon 105% | DU-145 prostate 78.3%

CN1CCN(Cc2ccc(NC(=O)c3cncc(C#Cc4cnc5ccc(N6CCSCC6)nn45)c3)cc2C(F)(F)F)CC1
active: NCI-H226 lung -24.7% | NCI-H322M lung -23.9% | HOP-62 NSCLC -31.1% | NCI-H460 lung -46.6% | HOP-92 NSCLC -48.6% | NCI-H522 lung -75.4% | A549/ATCC NSCLC -24.5% | 786-0 renal -77.7% | COLO 205 colon -87.9% | DU-145 prostate -83.2%

N#Cc1c(-c2ccc(F)cc2)nc2c(C#N)c(Nc3ccccc3)nn2c1N
inactive: NCI-H226 lung 112% | NCI-H322M lung 105% | HOP-62 NSCLC 97.3% | NCI-H460 lung 106% | HOP-92 NSCLC 92.5% | NCI-H522 lung 97.9% | A549/ATCC NSCLC 101% | 786-0 renal 86.9% | COLO 205 colon 110% | DU-145 prostate 103%

COc1cc2nc(-c3ccc(C)cc3)cc(OCCCNCC3CCCO3)c2cc1OC (stereo not given)
inactive: NCI-H226 lung 89.4% | NCI-H322M lung 70.4% | HOP-62 NSCLC 75.2% | NCI-H460 lung 38% | HOP-92 NSCLC 47% | NCI-H522 lung 59.1% | A549/ATCC NSCLC 61.6% | 786-0 renal 73.5% | COLO 205 colon 45.4% | DU-145 prostate 60%

C=CCn1c(SCC(=O)c2ccc(Br)cc2)nnc1-c1c[nH]c2ccccc12
inactive: NCI-H226 lung 90.1% | NCI-H322M lung 99.5% | HOP-62 NSCLC 103% | NCI-H460 lung 106% | HOP-92 NSCLC 91.4% | NCI-H522 lung 96.3% | A549/ATCC NSCLC 103% | 786-0 renal 98.6% | COLO 205 colon 108% | DU-145 prostate 106%

CCOC(=O)c1c(Nc2ccccc2)nn2c(N)c(C#N)c(-c3ccc(OC)cc3)nc12
inactive: NCI-H226 lung 42.3% | NCI-H322M lung 95.5% | HOP-62 NSCLC 61.3% | NCI-H460 lung 61.5% | HOP-92 NSCLC 47% | NCI-H522 lung 83.3% | A549/ATCC NSCLC 69% | 786-0 renal 32.8% | COLO 205 colon 96.3% | DU-145 prostate 66.3%

COc1cccc(-c2nn(-c3ccccc3)cc2-c2ccnc(N3CCN(C(=O)Nc4ccc(F)cc4)CC3)c2)c1
inactive: NCI-H226 lung 66.7% | NCI-H322M lung 79.2% | HOP-62 NSCLC 102% | NCI-H460 lung 69.5% | HOP-92 NSCLC 63.1% | NCI-H522 lung 36.2% | A549/ATCC NSCLC 55.9% | 786-0 renal 68.1% | COLO 205 colon 64.7% | DU-145 prostate 67.5%

CS(=O)(=O)c1ccc(-n2cc(/C=C/C(=O)c3ccc(NC(=O)CO[N+](=O)[O-])cc3)c(-c3ccc(Cl)cc3)n2)cc1
inactive: NCI-H226 lung 72.2% | NCI-H322M lung 97.1% | HOP-62 NSCLC 103% | NCI-H460 lung 106% | HOP-92 NSCLC 90.2% | NCI-H522 lung 103% | A549/ATCC NSCLC 91.8% | 786-0 renal 67.6% | COLO 205 colon 111% | DU-145 prostate 101%
